# Screens: PubChem BioAssay, several laboratories
# LGR2 antag: blocks bursicon-induced cAMP signaling via Drosophila LGR2. HEK293 LGR2, CRE-luciferase, bursicon-stimulated, 4 h. inhibition, % at 9.99 µM. 380,000 tested, 0.35% active;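 active = drop in luminescence signal, shown as inhibition above about 50% in the replicate tests, limit read from the data, passing the limit was not always enough; inconclusive = probably only some replicates passing the limit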;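 note: agonist challenge used bursicon conditioned medium at about half maximal strength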
# CF NFkB block: blocks PAF-induced NF-kB reporter in cystic fibrosis cells | KKLEB NF-kB-GFP reporter, GFP fluorescence overnight | inhibition, % at 5 µM | 360,000 tested, 0.86% active;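 active = at least 50% inhibition at 5 µM, scaled per plate between neutral and stimulator controls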;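 note: PAF is a Pseudomonas aeruginosa culture filtrate used as stimulus; plate controls were PAF-stimulated DMSO wells for no effect and unstimulated DMSO wells for full effect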
# TWEAK Fn14 block: inhibitors of TWEAK-Fn14 interaction signaling. TWEAK-stimulated Fn14 reporter cells, luciferase luminescence, 8 h. inhibition, % at 10 µM. 360,000 tested, 2% active. AID 1159606; in the data active = inhibition above about 50%
# KKLEB cytotox: CF airway cell cytotoxicity counter-screen; activity change (cytotoxicity), % at 5 µM; 360,000 tested, 0.36% active; KKLEB CF airway cells viability, ATPlite luminescence, overnight; stronger effect = lower value; cells stimulated with P. aeruginosa culture filtrate;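 active = corrected activity change at or below -50% at 5 µM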
# EWS-Fli inh: EWS/Fli transcriptional activity inhibition; 350,000 tested, 0.67% active; A673 NR0B1-luciferase reporter, viability-normalised; inhibition, % at 12.6 µM;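 active = mean inhibition of at least 50% after viability correction, with every replicate also passing that limit; inconclusive = mean reaches 50% but only one of two replicates passes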;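 note: firefly luciferase signal divided by Alamar Blue viability fluorescence both relative to DMSO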
# TROY signal inh: inhibitors of TROY-dependent NF-kB signaling; AID 1347056; 360,000 tested, 0.98% active; inhibition, % at 10 µM; Q293 LMP1-TROYcd NF-kB luciferase reporter, 4 h;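 active = compounds whose plate-normalised and pattern-corrected inhibition of the luciferase reporter signal at the single screening dose is 50% or more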
# Numbers without * were called inactive; ? = inconclusive; . = not tested or not shown. Rows were chosen to be rich in hits. Some 2.6% of all compounds tested hit in one or more screens of this group.
SMILES,LGR2 antag,CF NFkB block,TWEAK Fn14 block,KKLEB cytotox,EWS-Fli inh,TROY signal inh
Cc1cc(O)ccc1N/C=C/c1onc(C)c1[N+](=O)[O-],-51.4,36.8,3.4,-52.0*,-21.4,36.9
O=C(c1ccc(Cl)cc1)N1CCCCC(Sc2nnc(-c3ccc4c(c3)OCO4)o2)C1=O (stereo unspecified),.,-5.5,97.6*,-10.0,.,57.8*
COc1ccc(NC(=O)Nc2ccc3c(c2)[C@H]2C[C@@H](CC(=O)N4CCc5ccccc5C4)O[C@@H](CO)[C@H]2O3)cc1,6.2,.,.,.,5.0,.
O=C1C=CCCN1S(=O)(=O)/C=C/c1ccccc1,.,.,.,.,62.1*,.
C[C@H](NC(=O)C[C@H]1CC[C@H](NC(=O)c2cccnc2)[C@H](CO)O1)c1ccccc1,5.4,.,.,.,3.8,.
Cc1nc(NC(=O)/C=C/c2ccccc2)n[nH]1,?,43.6,86.2*,-3.9,38.5,1.4
COc1ccc(NS(=O)(=O)c2cccc(NC(=O)CCC(=O)c3ccc(Cl)cc3)c2)cc1,.,-16.9,74.7*,-2.8,4.6,34.4
Cc1ccc2nc(NC(=O)CSCC(=O)OCC(=O)c3ccccc3)sc2c1,12.9,-4.6,95.6*,3.5,.,73.0*
C[C@H]1CCCCO[C@@H](CN(C)S(=O)(=O)c2ccccc2)[C@@H](C)CN([C@@H](C)CO)C(=O)c2cc(NC(=O)Nc3ccc(C(F)(F)F)cc3)ccc2O1,8.8,.,.,.,1.3,.
COc1cccc(NC(=O)N2CC(=O)N3[C@H](CO)[C@@H](c4ccc(C5=CCCCC5)cc4)[C@H]3C2)c1,3.6,.,.,.,-3.2,.
Cc1nc([N+](=O)[O-])c(Br)n1Cc1ccccc1,5.5,34.1,6.3,-3.0,13.9,9.2
O=S(=O)(NCC(Nc1ccc(Cl)cc1)c1ccccc1)c1ccc(Cl)cc1 (stereo unspecified),5.7,12.6,69.1*,-1.6,26.2,51.4*
O=C(c1cc(C(=O)N2CCCC2)cc([N+](=O)[O-])c1)N1CCCC1,0.0,-1.9,11.7,-1.7,4.0,20.0
COC(=O)C1=C(C)N(Cc2cccc(C(F)(F)F)c2)C(=NCc2ccc(C(F)(F)F)cc2)NC1c1cccc(F)c1 (stereo unspecified),.,.,.,.,48.7,.
O=C(C1CCC(Cn2c(=S)[nH]c3ccccc3c2=O)CC1)N1CCN(c2ccccc2)CC1 (stereo unspecified),.,-25.9,30.9,7.6,.,19.7
COc1ccc(-n2c(O)c(C=Nc3ccccc3)c3ccccc3c2=O)cc1,-4.6,46.8,1.2,-51.7*,18.2,2.3
Cc1ccc(C(=O)NC(=S)Nc2ccccc2C(F)(F)F)cc1,-16.0,4.3,5.5,0.4,.,-34.0
C[C@H]1CN([C@@H](C)CO)C(=O)c2cccc(NC(=O)c3cnccn3)c2O[C@H]1CN(C)Cc1ccc(C(F)(F)F)cc1,10.4,.,.,.,0.3,.
CO/N=C/c1ccc(Oc2ccc([N+](=O)[O-])cc2[N+](=O)[O-])c(OC)c1,-16.0,-8.0,12.1,-10.0,.,1.4
CC(NC(=O)OC(C)(C)C)C(=O)Oc1cc2oc(=O)cc(-c3ccccc3)c2cc1Cl (stereo unspecified),.,82.4*,71.3*,-18.5,.,46.1
O=C(C/C=N/OCc1c(Cl)cccc1Cl)c1cnc(-c2ccccc2)s1,.,-1.6,-15.8,0.6,.,53.7*
C[C@H]1CN([C@@H](C)CO)C(=O)c2cc(NS(=O)(=O)c3ccccc3)ccc2O[C@@H]1CN(C)CC1CC1,23.6,.,.,.,-4.7,.
O=C(Cc1cccs1)Nc1cccc(-c2nc3cc4ccccc4cc3[nH]2)c1,5.1,80.8*,73.5*,-70.8*,-67.6,57.3*
COc1ccc(C(=O)Nn2c(SCC(=O)NC3CCCCC3)nc3ccccc3c2=O)cc1,.,6.5,92.1*,5.1,.,77.7*
CO[C@H]1CN(C)C(=O)c2cc(NC(=O)C3CCCCC3)ccc2OC[C@H](C)N(Cc2cccnc2)C[C@@H]1C,9.0,.,.,.,-16.4,.
SMILES,LGR2 antag,CF NFkB block,TWEAK Fn14 block,KKLEB cytotox,EWS-Fli inh,TROY signal inh
CC(C)(C)c1ccc(S(=O)(=O)/N=C2\C=C(NS(=O)(=O)c3ccccc3)C(=O)c3ccccc32)cc1,14.1,82.1*,14.4,-16.1,.,11.4
C[C@@H]1CN([C@@H](C)CO)C(=O)c2cccc(NC(=O)Nc3ccc4c(c3)OCO4)c2O[C@@H]1CN(C)S(=O)(=O)c1cn(C)cn1,-10.6,.,.,.,-9.0,.
O=C(CCS(=O)(=O)c1ccccc1)Nc1cccc(-c2nc3ccccc3s2)c1,-17.8,-87.9,86.8*,25.8,-56.6,57.3*
c1ccc2c(c1)OCC(CNc1ncnc3sccc13)O2 (stereo unspecified),-11.6,22.8,50.7*,-0.2,.,-0.2
CCCc1nc(NCc2ccco2)c(C#N)c2c1COC(C)(C)C2,.,11.3,73.9*,-6.1,.,.
CC1(C)Cc2c(C#N)c(SCCO)nc(N3CCOCC3)c2CO1,1.3,12.0,-1.1,-8.4,12.9,-11.7
O=C(Nc1nc2cc3c(cc2s1)OCCO3)C1=COCCO1,99.6*,-4.5,103.9*,-56.0*,89.3*,86.7*
CCCN1[C@@H]2c3cccc(=O)n3C[C@H]1[C@H](CO)[C@H]2C(=O)N[C@@H](C)c1ccccc1,-11.6,.,.,.,-7.3,.
COc1ccc(-c2csc(NC(=O)c3ccccc3NS(=O)(=O)c3ccc(F)c(F)c3)n2)cc1,45.9,54.6*,74.5*,-50.8*,21.1,68.7*
Cc1noc2ncnc(Sc3ccc(Cl)cc3)c12,.,35.9,65.2*,-12.2,.,49.0
C[C@@H]1CN([C@@H](C)CO)S(=O)(=O)c2ccc(/C=C/c3ccccc3)cc2O[C@H]1CN(C)C,-4.0,.,.,.,9.5,.
Cc1ccnc(Nc2nc3ccccc3o2)n1,54.2*,9.7,79.8*,-21.1,47.9,30.7
C[C@H]1CCCCO[C@@H](CN(C)C(=O)Nc2ccccc2)[C@@H](C)CN([C@@H](C)CO)C(=O)c2cc(NC(=O)NC3CCCCC3)ccc2O1,62.9*,.,.,.,-4.8,.
O=C(N/N=C/c1ccc(C(F)(F)F)cc1)c1ccc(O)cc1,-84.4,-7.0,-22.1,1.3,-43.8,-55.7
O=S(=O)(c1ccccc1F)N1CC[C@H]2[C@H](CO)Nc3ccc(-c4cccc(F)c4)cc3[C@H]21,-14.0,.,.,.,0.4,.
Cc1cc(C2(c3ccc(O)c(C)c3)OC(=O)c3ccccc32)ccc1O,-0.3,13.4,11.3,4.4,17.6,33.2
COC(=O)c1c(NC(=O)CCl)sc(C(=O)N2CCOCC2)c1C,-4.2,50.1*,2.2,-40.4,27.2,-1.7
O=C(NC1CCC1)[C@H]1[C@H](CO)[C@H]2Cn3c(ccc(-c4cncnc4)c3=O)[C@@H]1N2CCc1ccccc1,-14.3,.,.,.,0.7,.
COc1ccc(C(=O)NCc2cc(C)nc3ccccc23)cc1,37.9,18.7,-1.2,-20.9,53.1*,6.2
CCOc1ccc2nc(NC(=O)c3ccc(OCC4CCCO4)cc3)sc2c1 (stereo unspecified),-40.7,-6.4,61.8*,2.6,-41.8,48.6
C=C1C(=O)OC2C1C(OC(=O)C(C)=CC)CC(=C)C1C(O)C3OC3(C)C21O (stereo unspecified),-13.4,21.8,7.3,-15.5,-10.1,12.1
